A short description of assay [1]: inhibitors of TNFa-induced NFkB p65 translocation, primary screen, imaging, HUVEC, MLSMR starter and 10KST1 sets (AID 438;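 active means inhibition above 20% together with a positive visual image hit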;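 further: compound added about 3h40 before a 20 min TNFalpha stimulation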;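 on inhibition: signal is the nuclear over cytoplasmic p65 intensity ratio per well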). Conditions: HUVEC TNFa-induced p65 nuclear translocation; cell count: measured here: nuclei count (cytotoxicity indicator), at 2.08 µM; inhibition: at 2 µM, stronger effect = higher value, 0% TNFa-plus-vehicle, 100% no-TNFa wells.
Assay [2] is described as follows: inhibitors of mutant huntingtin aggregation, primary screen, imaging, exon1htt(103Q)mCFP cells, high-content imaging (AID 483;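 active means visual image review flags a hit and inhibition of aggregation exceeds 20%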;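 further: compound exposure lasted 3 days before fixation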;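 on nuclei count: percent of the per-plate median nuclei count of sample wells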). As to conditions: exon1htt(103Q)mCFP cell line, aggregate imaging, at 2 µM; inhibition of aggregation: stronger effect = higher value; nuclei count: measured here: cell count, toxicity.
The nature of assay [3]: inhibitors of E-selectin induction by TNFa, primary screen, imaging, HUVEC, immunofluorescence, MLSMR starter and 10KST1 sets (AID 487;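 active means visually confirmed hit in the image check and inhibition above 20%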;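 on inhibition: signal is fraction of cell area covered by stained E-selectin grains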;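 on nuclei count: 100% = median nuclei count of all wells on the same plate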). Conditions: HUVEC TNFalpha-induced E-selectin immunofluorescence imaging, at 2 µM; inhibition: stronger effect = higher value; nuclei count: measured here: cell number, toxicity.
For assay [4], the target named is Voltage-gated potassium channel subunit beta-2 (Rattus norvegicus) (UniProt P62483). The assay is described as follows: KvBeta enzyme negative modulators, primary screen, biochemical, NADPH fluorescence (AID 622;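 active means fluorescence slope higher than the sample average by over 3 SD, cut at about -0.22 in these data, passing the limit was not always enough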;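 further: slope of raw intensity against log time taken from 70 to 1610 s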). As to conditions: recombinant KvBeta, 4-cyanobenzaldehyde reduction, at 10 µM, stronger effect = higher value.
Voltage-gated potassium channel subunit beta-2 (Rattus norvegicus), sequence (P62483 whole entry, looked up): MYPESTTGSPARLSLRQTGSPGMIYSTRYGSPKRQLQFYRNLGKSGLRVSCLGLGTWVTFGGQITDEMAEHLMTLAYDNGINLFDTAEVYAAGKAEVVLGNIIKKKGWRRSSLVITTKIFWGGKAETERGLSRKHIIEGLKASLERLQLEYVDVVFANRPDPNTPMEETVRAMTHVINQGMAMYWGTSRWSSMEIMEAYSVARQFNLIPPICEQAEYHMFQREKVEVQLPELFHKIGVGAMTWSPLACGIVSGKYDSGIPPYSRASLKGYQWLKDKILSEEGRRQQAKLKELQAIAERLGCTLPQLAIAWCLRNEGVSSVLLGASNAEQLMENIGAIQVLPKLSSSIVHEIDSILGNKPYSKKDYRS
The target is the same in assay [5]. The assay is described as follows: KvBeta positive modulators, primary screen, biochemical, NADPH fluorescence (AID 623;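 active means NADPH fluorescence slope more negative than the mean of all samples by about 3 SD, 99.7% confidence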;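 further: fluorescence intensity change per second fitted from 20 to 320 s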). As to conditions: Recombinant KvBeta, NADPH fluorescence decrease slope, 10 min; at 10 µM; stronger effect = lower value.
The target of assay [6] is Alpha-2C adrenergic receptor (Homo sapiens) (UniProt P18825). In words: modulators of alpha2C/GIRK thallium flux, primary screen, cell-based, HEK293 alpha2C/GIRK1/2 (AID 624;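 active means fluorescence slope after compound addition differing from the mean of all screened samples at 99.7% confidence, in either direction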;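 further: slope of fluorescence ratio to pre-addition baseline per second over 15 to 24 s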). As to conditions: thallium flux BTC fluorescence, at 10 µM, actives lie on both sides.
Alpha-2C adrenergic receptor (Homo sapiens), sequence (P18825 whole entry, looked up): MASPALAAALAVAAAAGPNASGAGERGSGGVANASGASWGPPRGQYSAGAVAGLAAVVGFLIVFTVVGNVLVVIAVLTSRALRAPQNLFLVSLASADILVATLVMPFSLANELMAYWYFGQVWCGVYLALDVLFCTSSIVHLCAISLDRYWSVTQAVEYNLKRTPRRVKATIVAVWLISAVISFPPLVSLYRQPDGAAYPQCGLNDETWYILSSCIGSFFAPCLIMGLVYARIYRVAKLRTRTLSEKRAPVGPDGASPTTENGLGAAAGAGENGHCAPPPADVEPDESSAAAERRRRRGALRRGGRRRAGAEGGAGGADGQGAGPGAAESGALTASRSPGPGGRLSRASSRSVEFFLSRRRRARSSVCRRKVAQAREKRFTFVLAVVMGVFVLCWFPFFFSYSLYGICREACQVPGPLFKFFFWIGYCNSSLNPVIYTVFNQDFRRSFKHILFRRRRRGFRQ
Assay [7] is described as follows: inhibitors of Sendai virus-induced IRF3 signaling, primary screen, TLR/RLR signaling modifier project, cell-based, Sendai virus stimulus, luciferase, 10K MLSCN set (AID 602276;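 active means inhibition at or above 50% at 10 µM; inactive means inhibition below 50%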;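 further: firefly luciferase from ISG56 promoter only with Renilla not read in this screen; 0% = Sendai virus plus DMSO and 100% = medium plus DMSO without virus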). As to conditions: HEK293 RL24 IRF3 luciferase reporter, at 10 µM, stronger effect = higher value. On the technique in general: In a reporter assay the amount or activity of a reporter protein is the signal.

Assay [8] is described as follows: inhibitors of poly I:C-induced TLR3 signaling, primary screen, cell-based, poly I:C stimulus, luciferase, 10K MLSCN set (AID 602277). As to conditions: HEK293-TLR3 RL24 IRF3 luciferase reporter, at 10 µM, stronger effect = higher value.

The source made the active and inactive calls.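 How the source made its calls, unless noted: active means inhibition of the reporter signal at or above 50%; inactive means inhibition below 50%.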

Take `COc1ccccc1N1CC(C(=O)Nc2cccc(C(=O)O)c2)CC1=O` (centres undefined): the cell count in assay [1] is 495. Besides, the inhibition – broadly, the drop in the measured response relative to a control, in per cent – in assay [1] is -16.1% (inactive); in assay [3] it was -32.1% (inactive); in assay [7], -5.85% (inactive); in assay [8], -4.45% (inactive). Moreover, the inhibition of aggregation in assay [2] is 10.1% (inactive). Further, the nuclei count came to 76.3% in assay [2] and 127% in assay [3]. Besides, the fluorescence slope in assay [4] was -0.547 (inactive). Further, the NADPH fluorescence slope in assay [5] is 2.1e-05 (inactive). Also, the slope in assay [6] is 0.00458 (inactive).

With `O=C(Nc1ccc(Cl)cc1C(=O)O)c1ccc2c(c1)C(=O)N(Cc1ccco1)C2=O`, the cell count in assay [1] is 366. Also, the inhibition is 0.3% (inactive) in assay [1], -34.4% (inactive) in assay [3], 23.5% (inactive) in assay [7] and 28.2% (inactive) in assay [8]. Further, the inhibition of aggregation in assay [2] is -2.8% (inactive). Besides, the nuclei count in assay [2] stood at 105%; in assay [3], 119%. Further, the fluorescence slope in assay [4] was -0.493 (inactive). In assay [5], the NADPH fluorescence slope was -4.3e-05 (inactive). In addition, the slope in assay [6] was 0.00498 (inactive).

For `O=C(CCn1cccc1)N1CCc2ccccc21`, the cell count in assay [1] was found to be 281. In addition, the inhibition is 6.5% (inactive) in assay [1], -12% (inactive) in assay [3], -13.2% (inactive) in assay [7] and -44.8% (inactive) in assay [8]. Moreover, the inhibition of aggregation in assay [2] is -5.2% (inactive). Also, the nuclei count in assay [2] amounted to 108%; in assay [3], 106%. Moreover, the fluorescence slope in assay [4] is -0.554 (inactive). For the same compound, the NADPH fluorescence slope in assay [5] is 2e-05 (inactive). Also, the slope in assay [6] is 0.00578 (inactive).

As to `CCCS(=O)(=O)N1CCCC(C(=O)NC2CCCC(C)C2C)C1` (centres undefined), in assay [1], the cell count was 357. The inhibition in assay [1] is -0.5% (inactive); in assay [3] it was -13.1% (inactive); in assay [7], 9.58% (inactive); in assay [8], -2.45% (inactive). The inhibition of aggregation in assay [2] was 7.4% (inactive). The values for the nuclei count in assay [2] and in assay [3] were 92.6% and 105%, respectively. Also, in assay [4], the fluorescence slope is -0.551 (inactive). The NADPH fluorescence slope in assay [5] was 2.2e-05 (inactive). For the same compound, the slope in assay [6] is 0.00599 (inactive).

Consider `CCOC(=O)Cn1c(CN2CCN(c3cccc(Cl)c3)CC2)nc2c1c(=O)[nH]c(=O)n2C`, for which the cell count in assay [1] was determined as 669. The inhibition was 0% (inactive) in assay [1], 6.7% (inactive) in assay [3], 16.4% (inactive) in assay [7] and 32.5% (inactive) in assay [8]. In addition, the inhibition of aggregation in assay [2] was -3.2% (inactive). The nuclei count is 111% in assay [2] and 120% in assay [3]. For the same compound, the fluorescence slope in assay [4] is -0.583 (inactive). For the same compound, the NADPH fluorescence slope in assay [5] was -1.7e-05 (inactive). For the same compound, the slope in assay [6] was 0.00641 (inactive).

`CCc1cc2c(=O)n(C(C)C(=O)OC3CCCCC3)cnc2s1` (centres undefined): the cell count in assay [1] is 561. Besides, the inhibition is 0% (inactive) in assay [1], -73.8% (inactive) in assay [3], -49.6% (inactive) in assay [7] and -101% (inactive) in assay [8]. In addition, in assay [2], the inhibition of aggregation is 32% (inactive). For the same compound, the nuclei count in assay [2] turned out to be 114%; in assay [3], 103%. In assay [4], the fluorescence slope was -0.486 (inactive). Moreover, in assay [5], the NADPH fluorescence slope is -3.4e-05 (inactive). Moreover, in assay [6], the slope is 0.00382 (inactive).

For `CCCNC(=O)NC(C(=O)OC)C12CC3CC(CC(C3)C1)C2` (centres undefined), the cell count in assay [1] worked out at 308. Further, the inhibition in assay [1] is -6.2% (inactive); in assay [3], -52.3% (inactive); in assay [7], 12.2% (inactive); in assay [8] it was 23.2% (inactive). In assay [2], the inhibition of aggregation is 19.6% (inactive). Moreover, the nuclei count in assay [2] turned out to be 76.7%; in assay [3], 123%. Moreover, the fluorescence slope in assay [4] is -0.321 (inactive). In assay [5], the NADPH fluorescence slope is -1.6e-05 (inactive). In addition, in assay [6], the slope was 0.00242 (inactive).

As to `CC(=O)NS(=O)(=O)c1ccc(NC(=O)c2ccccc2F)cc1`, the cell count in assay [1] came to 515. The inhibition in assay [1] was -3.9% (inactive); in assay [3] it was 31.9% (inactive); in assay [7] it was 6.18% (inactive); in assay [8] it was 8.62% (inactive). Also, the inhibition of aggregation in assay [2] was 23.5% (inactive). Besides, the nuclei count in assay [2] came out at 90.4%; in assay [3] it was 90.8%. In addition, in assay [4], the fluorescence slope was -0.383 (inactive). In addition, in assay [5], the NADPH fluorescence slope was -3.8e-05 (inactive). The slope in assay [6] was 0.00586 (inactive).

As for `COc1ccc(C2=NO[C@@H]3C(=O)N(c4ccc5c(c4)OCCO5)C(=O)[C@H]23)cc1OC`, the cell count in assay [1] was 608. Further, the inhibition in assay [1] is -17.3% (inactive); in assay [3], 11.8% (inactive); in assay [7] it was -13.6% (inactive); in assay [8] it was 6.66% (inactive). For the same compound, the inhibition of aggregation in assay [2] is -8.9% (inactive). The nuclei count was 111% in assay [2] and 98.1% in assay [3]. Besides, the fluorescence slope in assay [4] was -0.541 (inactive). Moreover, in assay [5], the NADPH fluorescence slope was 8.6e-06 (inactive). Also, the slope in assay [6] is 0.0052 (inactive).

In the case of `CN(C)c1cc(NC(=O)CN2CCOCC2)c2ccccc2n1`, in assay [1], the cell count was 863. In addition, the inhibition in assay [1] is 1.2% (inactive); in assay [3], -75% (inactive); in assay [7], 9.32% (inactive); in assay [8], 46.3% (inactive). Also, the inhibition of aggregation in assay [2] is 6.6% (inactive). Moreover, the figures for the nuclei count in assay [2] and in assay [3] were 101% and 131%, respectively. In addition, the fluorescence slope in assay [4] is -0.549 (inactive). Moreover, in assay [5], the NADPH fluorescence slope is -3.5e-05 (inactive). The slope in assay [6] was 0.00612 (inactive).

For `O=S(=O)(c1cc(Cl)ccc1Br)N1CCOCC1`, in assay [1], the cell count came out at 450. Moreover, the inhibition in assay [1] was 10.6% (inactive); in assay [3], -192% (inactive); in assay [7], 6.91% (inactive); in assay [8] it was 35.8% (inactive). The inhibition of aggregation in assay [2] was -0.6% (inactive). Further, the nuclei count came out at 90.7% in assay [2] and 133% in assay [3]. In addition, the fluorescence slope in assay [4] is -0.431 (inactive). In assay [5], the NADPH fluorescence slope is -7.3e-05 (inactive). In addition, the slope in assay [6] was 0.00323 (inactive).

In the case of `CN(C)CCCOC(=O)CCc1ccccc1`, in assay [1], the cell count stood at 317. Also, the inhibition was -11.5% (inactive) in assay [1], -26.3% (inactive) in assay [3], -0.368% (inactive) in assay [7] and 5.94% (inactive) in assay [8]. In assay [2], the inhibition of aggregation is 4.5% (inactive). The nuclei count in assay [2] was 95.6%; in assay [3], 111%. Besides, in assay [4], the fluorescence slope was -0.312 (inactive). Besides, the NADPH fluorescence slope in assay [5] was -3.9e-05 (inactive). The slope in assay [6] was 0.00462 (inactive).

`COc1cccc(CN2CCN(C(=O)c3ccco3)CC2)c1OC`: the cell count in assay [1] was found to be 513. The inhibition in assay [1] is 13.6% (inactive); in assay [3], -347% (inactive); in assay [7], 11.8% (inactive); in assay [8], 8.85% (inactive). The inhibition of aggregation in assay [2] is -4.9% (inactive). Moreover, the nuclei count in assay [2] turned out to be 100%; in assay [3], 128%. Also, the fluorescence slope in assay [4] is -0.595 (inactive). The NADPH fluorescence slope in assay [5] is 1.5e-05 (inactive). The slope in assay [6] was 0.00742 (inactive).

As for `Cc1noc(C)c1COc1cccc(C(=O)Nc2ccc(C#N)cc2)c1`, the cell count in assay [1] turned out to be 422. Besides, the inhibition in assay [1] is 0.4% (inactive); in assay [3] it was -15.6% (inactive); in assay [7] it was 2.49% (inactive); in assay [8], -0.298% (inactive). The inhibition of aggregation in assay [2] is 3.1% (inactive). For the same compound, the results for the nuclei count in assay [2] and in assay [3] were 94.2% and 106%, respectively. Further, the fluorescence slope in assay [4] was -0.455 (inactive). The NADPH fluorescence slope in assay [5] was -4.9e-05 (inactive). The slope in assay [6] is 0.00473 (inactive).
